# In the supplement of paper PMC6555819:
# How the values were obtained:
# Assay in all cases: PBM binding z-score (relative to random genomic background probes); higher = stronger binding; sequences stand for … in GC…GCGATTGACAGCGTAGAATGAAGG
# [1] = system: FXR:RXRa (NR concentration 270 nM, RXRa partner concentration 90 nM)
# How it was run: (§1)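 Each nuclear receptor dimer, without ligand, was incubated for 1 h on custom Agilent 4×180K protein-binding microarrays. Binding was detected with antibodies against each partner (one per run), and scanned fluorescence was regression-normalized. The binding z-scores are referenced to random human genomic background probes.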
# [2] = system: LXRa:RXRa (NR concentration 270 nM, RXRa partner concentration 90 nM)
# How it was run: as §1
# [3] = system: LXRa homodimer (NR concentration 270 nM)
# How it was run: as §1
# [4] = system: LXRb:RXRa (NR concentration 270 nM, RXRa partner concentration 90 nM)
# How it was run: as §1
# [5] = system: LXRb homodimer (NR concentration 270 nM)
# How it was run: as §1
# [6] = system: PPARa:RXRa (NR concentration 270 nM, RXRa partner concentration 90 nM)
# How it was run: as §1
# [7] = system: PPARg:RXRa (NR concentration 180 nM, RXRa partner concentration 90 nM)
# How it was run: as §1
# [8] = system: PPARg:RXRa 270nM:90nM, anti-RXR (NR concentration 270 nM, RXRa partner concentration 90 nM)
# How it was run: as §1
# [9] = system: PPARg:RXRa 30nM:10nM, anti-RXR (NR concentration 30 nM, RXRa partner concentration 10 nM)
# How it was run: as §1
# [10] = system: PPARg:RXRa 90nM:30nM, anti-RXR (NR concentration 90 nM, RXRa partner concentration 30 nM)
# How it was run: as §1
# [11] = system: PPARg:RXRa DBDmut IVT, anti-RXR (DBD mutation: RXRa K156A/R161A, NR concentration 270 nM, RXRa partner concentration 90 nM)
# How it was run: as §1
# [12] = system: PPARg:RXRa IVT, anti-PPARg (NR concentration 270 nM, RXRa partner concentration 90 nM)
# How it was run: as §1
# [13] = system: PPARg DBDmut:RXRa IVT, anti-PPARg (DBD mutation: PPARg1 K132A/R137A, NR concentration 270 nM, RXRa partner concentration 90 nM)
# How it was run: as §1
# [14] = system: PPARg DBDmut IVT, anti-PPARg (DBD mutation: PPARg1 K132A/R137A, NR concentration 270 nM)
# How it was run: as §1
# [15] = system: PPARg homodimer (NR concentration 180 nM)
# How it was run: as §1
# [16] = system: PXR:RXRa (NR concentration 270 nM, RXRa partner concentration 90 nM)
# How it was run: as §1
# [17] = system: PXR homodimer (NR concentration 270 nM)
# How it was run: as §1
# [18] = system: RARa:RXR (NR concentration 270 nM, RXRa partner concentration 90 nM)
# How it was run: as §1
# [19] = system: RARa homodimer (NR concentration 270 nM)
# How it was run: as §1
# [20] = system: RARb:RXRa (NR concentration 270 nM, RXRa partner concentration 90 nM)
# How it was run: as §1
Sequence,PBM binding z-score [1],PBM binding z-score [2],PBM binding z-score [3],PBM binding z-score [4],PBM binding z-score [5],PBM binding z-score [6],PBM binding z-score [7],PBM binding z-score [8],PBM binding z-score [9],PBM binding z-score [10],PBM binding z-score [11],PBM binding z-score [12],PBM binding z-score [13],PBM binding z-score [14],PBM binding z-score [15],PBM binding z-score [16],PBM binding z-score [17],PBM binding z-score [18],PBM binding z-score [19],PBM binding z-score [20]
ATACCAAGGTGATCGTGAGGTCGTTGACACTAAC,2.81,1.92,0.798,1.38,-0.392,1.59,0.583,0.586,0.0332,0.0166,0.337,1.12,-0.329,0.642,1.07,3.23,1.34,2.52,0.306,1.4
CCAGACAAGTGAAAGGTAACTCAGTCTGGTACGC,-0.0838,0.254,-0.234,0.206,-0.315,1.07,1.42,2.61,0.692,1.77,-0.0186,0.0117,-0.187,-0.255,0.888,0.0621,-0.0763,0.166,0.124,0.247
TCCTGTAGATCAATAGAGGTTAAGAAAGTGCGCT,0.952,3.56,0.803,1.93,0.0925,1.74,-0.0634,1.63,2.77,2.39,1.98,0.459,0.335,0.281,0.185,2.91,0.378,1.59,0.54,0.925
GCTATTAGTTGAAAGGGCACCCGAATGATTCTCG,0.43,0.387,0.235,0.554,-0.128,2.14,2.65,4.3,2.41,3.99,0.791,0.951,-0.101,0.368,1.05,0.72,0.405,1.28,0.468,1.72
ACTATTAGTTGACTTAGGGCACCCGATACGACGC,-0.0668,-0.208,0.0685,-0.198,0.757,-0.213,0.894,0.204,0.268,0.525,0.28,0.339,1.12,1.59,0.282,-0.159,0.392,0.226,1.18,0.663
ACTATTAGTTTACTTAGGGCAACCGATACGACGC,0.0954,0.173,0.422,0.0496,0.375,0.0302,0.985,0.261,0.394,0.541,0.826,0.924,0.857,1.39,0.166,0.669,1.14,0.64,0.904,1.04
ACTATTAGTTGACTTATGGCAACCGATACGACGC,0.061,0.293,0.179,0.682,0.995,0.117,1.04,0.488,0.748,0.352,0.0133,0.165,1.06,1.08,0.983,0.367,0.358,0.397,1.2,0.351
CAAACTAGTTCACGAAAGGTCAAAGTCGAATGAC,6.34,7.45,7.18,6.48,2.77,5.65,4.37,5.37,2.24,4.32,2.5,3.57,1.49,0.645,5.52,6.88,5.53,7,3.03,4.89
CGAACTAGGCCAAGGACAGTGAATCTCCGCACGC,-0.241,-0.713,-0.191,-0.883,-0.975,1.04,1.69,1.53,-0.0892,0.672,6.24,4.83,0.31,-0.452,-0.431,-0.557,-0.632,-0.45,-0.416,0.81
TTGCCAAGGTGAGCTGAGGTCGTTGATCCAACTC,1.5,0.918,-0.266,0.415,-1.74,1.46,-0.358,0.302,-0.768,-0.564,0.582,1.28,-1.28,-1.13,-0.789,4.61,0.057,1.33,-0.704,1.73
AGAATGAGGTTACCAACGATCAGGGAAACGCTTG,1.58,5.96,-0.334,2.43,-0.375,3.66,2.78,2.43,0.844,1.7,3.37,3.5,0.997,1.46,0.587,0.991,-0.0709,2.01,-0.203,1.83
CCTGCTAGGCCATGGTCAGCTAATCTACAGTATG,-0.543,-0.565,-0.936,-0.753,-0.769,-0.617,0.069,-0.552,-0.451,-0.579,1.36,0.103,-0.241,-1.56,-0.736,-0.665,-0.705,-0.631,-0.715,0.929
CGTCCAAGGTCAGAGAGGTCGGTGAATGCCGAGT,4.71,3.52,0.408,2.4,-0.461,3.87,2,2.92,0.323,1.8,2.42,2.66,-0.525,-1.08,0.814,3.88,5.12,2.96,-0.301,4.51
TCTTGTAGATAAAGCAGGTTAAGAAAGCCTGAGT,0.606,0.66,-0.172,0.585,-0.647,1.06,-0.166,1.54,2.82,2.17,1.9,0.689,-0.607,0.523,0.35,0.561,0.376,0.708,0.783,0.2
ATCGAAAGGTCGACGAGGTGGGTATACACCGTTT,3.58,3.27,0.14,2.55,0.209,4.1,2.2,2.89,0.706,1.6,0.15,1.75,0.733,1.26,1.34,2.6,0.341,2.98,-0.0132,3.68
AGAACGAAGGCACGCTGAGTTGATAGCAGAGTAG,-0.877,-0.66,-0.838,-1.06,-0.997,-0.367,0.622,-0.693,-0.318,-0.476,-0.47,-0.214,-0.0465,-0.623,-1.17,-0.449,-0.696,-0.468,-0.886,-0.566
TCTAGGTGGTCAAAGGTCACACACTCGAAATGCG,6.45,5.79,3.73,5.64,1.02,6.57,10.3,8.72,8.95,10.2,3.06,5.9,1.01,1.59,4.5,6.19,1.82,7.34,2.69,5.22
TCTCGGAGGACTCGAAAGGTCAGAGCTCGACATC,1.95,2.86,1.04,2.66,-0.682,3.21,0.567,2.34,2.29,1.88,1.26,0.952,-0.254,-0.419,1.63,3.16,0.0023,3.76,-0.0102,3.62
CCTTACGGGTCAAGGTTATAGAACGGGTGGTACG,5.4,3.68,0.401,3,-0.0236,5.1,4.04,4.67,1.87,3.53,1.6,3.22,-0.135,-0.211,1.83,3.27,0.223,4.16,1,4.13
TAGCCTAGGTCATGCGGGCCCGTATAGTGTCGGC,3.96,3.12,0.169,1.59,0.214,3.37,1.74,2.29,0.0314,1.22,1.87,3.05,-0.348,0.0155,0.405,1.07,-0.531,2,-0.428,3.62
TCTTGTAGATCAAGCAGGTTGAGAAAGCCTGAGT,0.128,0.187,-0.471,-0.223,-0.57,0.441,-0.512,0.973,2.32,1.66,1.7,0.256,-0.788,-0.244,-0.463,0.124,-0.29,-0.172,-0.364,-0.242
TCTTGTAGATCAATAGAGGTTAAGGAAGTGCGCT,1.25,2.42,0.324,1.5,-0.201,2.08,0.136,1.99,3.04,2.63,1.91,0.959,0.906,0.773,0.732,2.58,0.412,1.96,0.894,1.04
CGTCAAAGTTCAACGAAGGTAACGTAAAGCACGC,5.82,5.6,2.79,3.6,1.02,4.68,4.43,4.94,2.06,4.07,0.66,1.92,0.175,0.224,2.37,4.52,2.37,3.37,0.936,5.18
ATCTCTAGGTAAAGTTGAGTGAAAGATCGATAGA,0.674,0.644,-0.0419,0.163,0.646,0.992,1.37,2.56,1.23,2.07,2.32,2.1,0.815,1.27,0.789,-0.222,0.345,0.0645,0.741,0.652
CGTCCAATGTCAATGCTAGGTCAGTGAAAGCATT,0.511,0.781,0.797,0.644,-0.123,1.01,-0.028,0.117,-0.386,0.0802,0.333,0.858,-0.586,-0.143,0.93,0.655,-0.0465,1.27,-0.0899,2.17
ACAGACAGGTGATGAAGGTAAATCAGGCTATCAT,-0.0911,-0.136,-0.0858,0.169,-0.557,0.252,0.707,0.0594,-0.0828,-0.0561,-0.0404,0.544,0.329,0.144,0.185,-0.214,-0.0702,0.248,0.26,0.21
TCGAGTAGGTTAGTCGGGGCACTCAGCCAACATA,0.251,0.253,-0.0703,0.402,-1.06,0.681,0.103,0.749,0.995,0.753,2.29,2.16,-0.475,-0.114,0.481,0.0586,-0.241,0.247,-0.581,0.524
TCAGACAGGTGAGGGTAACTCAGGTACGCAGTCG,0.261,1.36,-0.144,0.561,-0.273,0.983,0.558,1.46,3.02,2.23,2.09,1.08,0.134,-0.531,0.237,0.408,-0.0185,0.722,-0.208,1.02
ATCTCTGGGTAAAGATAGTTCAGTGAATGCAAAT,-0.122,3.7,0.422,0.738,0.449,0.473,0.419,0.54,0.327,0.434,1.83,1.65,1.05,1.76,0.681,1.17,0.829,0.549,1.1,0.828
